HT1080-NT tox – kills 2HG-producing HT-1080-NT fibrosarcoma cells | HT-1080-NT fibrosarcoma viability, CellTiter-Glo ATP luminescence, 48 h | Potency, µM (top dose mostly 46.1 µM), inactives show top-dose activity, negative = less viability, actives largely listed as cytotoxic | 1.6% of 360,000 active | AID 686970;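 further: NT is the 2HG producing partner of a matched IDH1 knockdown line; 0% = DMSO-treated cells and -100% = media-only wells without cells; nearly all actives have a fitted effect of over 55% in size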
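Compounds were tested in concentration-response format on HT-1080-NT cells for 48 hours at 37 degrees C. Cell viability came from CellTiter-Glo luminescence; curves were classified by r2, response magnitude and activity.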
KB-V1 cytotox – KB-V1 MDR subline cytotoxicity. KB-V1 MDR cells viability, CellTiter-Glo, 72 h. Potency, µM (doses to about 46.1 µM), hits mostly cytotoxic. 3.4% of 400,000 active. AID 1347076; further: on the % scale 0 is the no-effect control and ±100 the full control effect; nearly all actives have a fitted effect of over 60% in size
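Readout: CellTiter-Glo luminescence, 10 min after addition. Cells: KB-V1 MDR subline, 72 h at 37 degrees C with compound. Analysis: corrected, normalized data fitted to concentration-effect curves.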
SW480 rereplic – inducers of DNA re-replication in SW480 colon cancer cells. SW480 DNA re-replication, Hoechst DNA content imaging, 48 h. 1.8% of 340,000 active. Potency, µM (titrated, usually from 46.1 µM), for the others: at the top dose re-replication activation, usual class: activators; further: % of control where 0% means no effect; nearly all actives have a fitted effect of over 55% in size
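Image-based read-out: total Hoechst fluorescence of nuclei (405 nm excitation, 500-530 nm emission), with hits raising the fraction of high-intensity nuclei. SW480 colon cells incubated 48 hr with compounds at 37 C.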
HT1080 IDH1KD tx – toxicity to HT-1080 IDH1 knockdown cells (counter line) | HT-1080 IDH1 knockdown viability, ATP luminescence, 48 h | Potency, µM (series often up to 46.1 µM), without a hit: at the top dose activity, negative = toxicity, actives largely listed as cytotoxic | 2% of 360,000 active | AID 686971;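 further: 0% = DMSO wells and -100% = cell-free medium wells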
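% activity derives from luminescence (CellTiter-Glo), normalised to DMSO and no-cell wells. HT-1080-IDH1KD cells, 750/well, had 48 h compound exposure at 37 °C.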
MCF10A rereplic – induces DNA re-replication in MCF 10a normal breast cells | Potency, µM (highest dose often 46.1 µM), for the others: at the highest dose activity, positive = re-replication, usual class: activators | MCF 10A DNA re-replication, Hoechst nuclear intensity, 48 h | 2.9% of 350,000 active | AID 624296; further: % of control where 0% means no effect; nearly all actives have a fitted effect of over 50% in size
KB-3-1 tox – kills parental KB-3-1 adenocarcinoma cells; KB-3-1 viability, CellTiter-Glo ATP luminescence, 72 h; Potency, µM (top dose mostly 46.1 µM), most hits filed as cytotoxic; 1.4% of 400,000 active; AID 1347075; further: on the % scale 0 is the no-effect control and ±100 the full control effect; nearly all actives have a fitted effect of over 60% in size
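Luminescent ATP read-out (CellTiter-Glo) measures survival of drug-naive KB-3-1 cells after 72 h compound exposure at 37 °C. Titration series was screened from lowest to highest concentration, with DMSO vehicle plates as background controls.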
* = called active by the depositor; i = inactive; ? = inconclusive; . = no result given; [ ] = remark or other dose. Sampled rows, rich in hits. Any-hit rate of the full collection: about 7.9%. The call rests on the fitted dose curve; in most records, active means well fitted curve in the direction sought with a large enough effect; inconclusive means small, poorly fitted or top-dose-only effect, or another doubt; inactive means no such curve, though single readings can be large; an effect the other way counts as inactive or inconclusive. Potency means the concentration at half of the fitted maximal effect.

SMILES	HT1080-NT tox	KB-V1 cytotox	SW480 rereplic	HT1080 IDH1KD tx	MCF10A rereplic	KB-3-1 tox
CC(C)(C)c1ccc(/C=C2\Oc3cc(O)ccc3C2=O)cc1	?	i	21µM*	?	21µM*	16µM*
CCOc1ccc(-n2c(=O)c3c(C)c(C)sc3n(CC(=O)N3CCC(C)CC3)c2=O)cc1	.	i	.	.	.	i
CNC(=O)/C(C#N)=C/c1cn(CC(=O)OC)c2ccccc12	9%	i	-47%	11%	?	i
O=C(CCN1CCC(c2ccccc2)C1)c1cccs1 (stereo not given)	?	i	-2%	4µM*	11%	i
CCOC(=O)c1noc2ncnc(N3CCC(C)CC3)c12	.	i	.	.	.	i
O=C(/C(=C/c1ccccc1Cl)c1ccccc1)N1CCOCC1	-1%	23µM*	0%	-5%	15%	i
N#CCn1cc(/C=N/NC(=O)c2cc3c(ccc4ccccc43)o2)c2ccccc21	?	i	?	9.2µM*	?	?
CCOC(=O)c1ccccc1NC(=O)CSc1nc2ncccc2o1	.	i	.	.	.	i
Cc1sc2ncnc(N3CCN(S(=O)(=O)c4ccccc4)CC3)c2c1C	7%	7.3µM*	-7%	7%	12%	i
CCOc1ccc(-c2noc(CCCC(=O)NC3CCCC3)n2)cc1OC	1%	8.2µM*	-9%	-6%	0%	i
CCCc1c(C(=O)N/N=C(\C)c2ccc(O)cc2)nnn1-c1nonc1N	5%	?	-4%	2%	?	i
COc1cccc(Cn2cnc(-c3ccccc3OC)c2-c2ccco2)c1	-30%	?	.	-16%	.	?
S=C(NCCC1=CCCCC1)Nc1ccc(Cl)cc1	16%	7.3µM*	4%	7%	10%	i
CCOC(=O)c1c(NC(=O)CSc2nc3ccccc3s2)sc(C(C)=O)c1C	?	21µM*	-2%	-3%	3%	i
COC(=O)[C@@]12C[C@@H](CC(=O)NCc3cccc(C(F)(F)F)c3)C(=O)N(Cc3cccc4ccccc34)C1=CCC(C)(C)C2	?	?	.	?	.	i
COc1ccc(/C=N\NC(=O)c2ccccc2Cl)cc1COc1c(F)c(F)c(F)c(F)c1F	-13%	i	?	?	9.2µM*	?
Cc1ccc(Oc2ccccc2NC(=O)CSCC(=O)Nc2cc(C)on2)cc1	?	4.6µM*	-5%	?	?	?
COc1ccc([C@@H]2C[C@H]3CN(c4ccccc4)C(=O)[C@]34CCCN24)c(OC)c1OC	8%	i	-14%	10%	-3%	i
O=C(Nc1ccc(Cl)c([N+](=O)[O-])c1)c1ccc2c(c1)OCCO2	-4%	13µM*	12%	-24%	10%	i
COc1ccc(/C=C\C(=O)c2c(O)ccc3c(C)cc(=O)oc23)cc1	?	?	20%	?	?	23µM*
CCC1=Nc2cc(C(=O)NCCc3ccccc3)ccc2Sc2ccc(Cl)cc21	.	i	.	.	.	10µM*
Cc1ccn2c(=O)nc(SCC(=O)Nc3cccc4ccccc34)nc2c1	-2%	i	-38%	-17%	?	i
N=c1c(C(=O)NCc2ccc(F)cc2)cc2c(=O)n3ccccc3nc2n1CCCN1CCOCC1	-2%	i	?	-1%	2.8µM*	i
CC(C)(C)N=Cc1c(O)ccc2oc3c(c12)CCCC3	?	i	4%	0%	14%	i
CC(=O)c1ccc(NC(=O)c2cc(-c3ccc(C)s3)nc3ccccc23)cc1	.	i	.	.	.	i
SMILES	HT1080-NT tox	KB-V1 cytotox	SW480 rereplic	HT1080 IDH1KD tx	MCF10A rereplic	KB-3-1 tox
CCCNC(=O)C1CCN(S(=O)(=O)c2c(C)noc2/C=C\c2ccc(OC)cc2)CC1	15%	i	20%	14%	36%	i
O=C(CN1CCN(S(=O)(=O)c2ccccc2)CC1)Nc1ccccc1Cl	-6%	.	1%	-3%	?	.
Cc1ccc(C(=O)N(CN2CCCC2=O)c2ccccc2)cc1C	-10%	?	3%	-1%	10%	i
CCOC(=O)C1CCCN(c2nc3c(S(=O)(=O)c4ccc(Br)cc4)nnn3c3ccsc23)C1 (stereo not given)	.	?	.	.	.	i
Cc1ccccc1NC(=O)c1sc2nc(N3CCOCC3)c3c(c2c1N)CCCC3	5%	i	-7%	1%	?	i
CC(C)CC(NC(=O)OCc1ccccc1)C(=O)NC(Cc1ccccc1)C(=O)CCl (stereo not given)	?	?	6.5µM*	?	7.3µM*	?
CCOC1=C2[C@@H](CN(S(=O)(=O)c3ccc(C)cc3)[C@H]2c2ccc(CC)cc2)[C@H]2C(=O)N(C)C(=O)[C@H]2C1	19%	i	.	11%	.	i
COc1cc(OC)c(/C=C/c2cc(/C=C/c3c(OC)cc(OC)cc3OC)[n+](C)c3ccccc23)c(OC)c1	.	i	.	.	.	23µM*
CCOC(=O)COc1ccc(CC)cc1C(=O)c1ccn2nc(-c3ccc(F)cc3)cc2n1	.	?	.	.	.	i
Cc1ccc(C)c(N2CCN(CCCNC(=O)Cn3cccc3C(=O)c3ccccc3C)CC2)c1	23µM*	?	10%	23µM*	?	i
COc1ccc(-c2nc3c(C#N)c[nH]n3c2NC2CCCCC2)cc1	.	i	.	.	.	i
Cc1ccc(F)c(S(=O)(=O)NC(=O)C2(C)CCN2C(=O)c2ccccc2)c1 (stereo not given)	28%	i	.	5%	.	i
CCN(CC)CCCN(C(=O)c1ccc(OC)cc1)c1nc(-c2ccc(OC)cc2)cs1	23µM*	i	?	15µM*	?	?
COc1ccc(-c2cc(NC(C)=O)c3ncc(-c4ccc(OC)c(OC)c4)n3c2)cc1OC	?	12µM*	.	?	.	?
CCc1ccc(NCc2cc3ccc(OC)cc3n(CC(=O)Nc3cccc(Cl)c3C)c2=O)cc1	.	i	.	.	.	?
COCc1cc([C@@H]2C[C@H]3CN(c4ccccc4)C(=O)[C@]34CCCN24)ccc1OC	11%	i	1%	0%	-10%	i
CC(Sc1nnc(-c2ccncc2)n1C)C(=O)NCC(=O)Nc1ccc(F)c(F)c1F (stereo not given)	5%	i	.	9%	.	i
COc1cccc(/C=C(/C(=O)OCC(N)=O)c2ccccc2)c1	-9%	?	-3%	-9%	-1%	i
CCOC(=O)c1cc2c(ccn2C)n1CC(=O)N(C)C	20%	?	-9%	5%	0.65µM*	i
